# Bioassay records: PubChem BioAssay, several laboratories
# sEH act: activators of human soluble epoxide hydrolase; purified human sEH enzymatic activity, activator screen; activation, % at 2 µM; 0.04% of 91,000 active; in the data active means activation above about 37%
# Target sequence (P34913 whole entry, looked up): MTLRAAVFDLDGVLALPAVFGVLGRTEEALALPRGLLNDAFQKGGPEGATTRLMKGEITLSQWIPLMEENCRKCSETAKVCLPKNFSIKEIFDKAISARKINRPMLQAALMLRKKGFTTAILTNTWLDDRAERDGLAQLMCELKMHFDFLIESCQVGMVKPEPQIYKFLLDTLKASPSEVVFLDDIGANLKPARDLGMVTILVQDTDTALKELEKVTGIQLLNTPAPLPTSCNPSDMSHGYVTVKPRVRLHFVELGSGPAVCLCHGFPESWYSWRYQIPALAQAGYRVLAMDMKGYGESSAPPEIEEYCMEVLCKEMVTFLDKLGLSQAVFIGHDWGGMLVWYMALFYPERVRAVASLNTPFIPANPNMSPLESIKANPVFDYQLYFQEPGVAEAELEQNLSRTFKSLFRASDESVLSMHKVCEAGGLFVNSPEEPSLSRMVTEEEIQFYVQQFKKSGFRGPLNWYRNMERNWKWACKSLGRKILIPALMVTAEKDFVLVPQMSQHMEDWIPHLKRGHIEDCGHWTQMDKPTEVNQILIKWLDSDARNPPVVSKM
# CYP2C9 inhib: blocks human cytochrome P450 2C9 | 20% of 96,000 active | P11712 | inhibition, % at 5 µM | CYP2C9 Supersomes, luciferin-H conversion, luminescence;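 active means blocking of liver enzyme CYP2C9 beyond about 50% at 5 µM, limit read from the data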
# CYP2C19 act: activators of human cytochrome P450 2C19 | P33261 | activation factor at 5 µM | 96,000 tested, under 10 active | recombinant CYP2C19, luciferin-H EGE luminescence; hits give high values; 0 = fully inhibited enzyme, 1 = untreated enzyme;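 active means activation factor of at least 2 at 5 µM in the primary screen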;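 further: 0 = wells with 2.5 mM tranylcypromine and 1 = vehicle-only wells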
# CYP2C9 act: activators of human CYP2C9; P11712; recombinant CYP2C9, luciferin-H conversion, luminescence; hits give high values; factor 1 = untreated enzyme, 0 = blocked; activation factor at 5 µM; 1.4% of 96,000 active; AID 1024;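 active means activation factor of 2 or more for CYP2C9 at a 5 µM dose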;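 further: 0 = sulfaphenazole-blocked wells and 1 = vehicle-only wells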
# CYP2C19 inh: inhibitors of human CYP2C19; P33261; 21% of 96,000 active; CYP2C19 Supersomes, luciferin-H EGE luminescence, 30 min; inhibition, % at 5 µM;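 active means CYP2C19 inhibition above a set limit at 5 µM in the primary screen, cut at about 50% in these data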;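 further: plate controls were negative control wells for no effect and 2.5 mM tranylcypromine positive control for full effect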
# sEH inh: soluble epoxide hydrolase (human) inhibition; recombinant human sEH enzymatic activity assay; inhibition, % at 2 µM; P34913; 0.34% of 91,000 active; in the data active means inhibition above about 80%
# The depositor's hits bear a star; . = no result shown. Most compounds without a hit are left out; they make up all but 27% or so of the library.
SMILES,sEH act,CYP2C9 inhib,CYP2C19 act,CYP2C9 act,CYP2C19 inh,sEH inh
COCCNC(=O)C(c1ccco1)N(C(=O)Cn1nnc2ccccc21)c1ccccc1C (stereo unspecified),23,-2,1,1,1,-24
FC(F)(F)c1ccc(-n2ccnc2)nc1,2,38,0.5,0.6,52*,0
O=S(=O)(NCC1CCCO1)c1ccc(Cl)c(C(F)(F)F)c1 (stereo unspecified),0,-290,0.3,3.9*,66*,4
CC1CCCCC1NC(=O)C(Cc1ccccc1)NS(=O)(=O)c1cccs1 (stereo unspecified),-6,73*,0.2,0.3,84*,8
O=C(NNc1nc(-c2ccccc2)cs1)c1ccccc1,6,53*,0.6,0.5,40,-4
O=C(NC1=NCCS1)C12CC3CC(C1)CC(C(=O)NC1=NCCS1)(C3)C2,3,6,0.6,0.9,38,-1
CCOC(=O)C1=C(C)NC(SC)=NC1c1ccc(OC)cc1 (stereo unspecified),11,.,.,.,.,-5
CCOC(=O)CSc1nc(C2CC2)nc2ccccc12,-4,23,0.9,0.8,12,5
CC(=O)Nc1ccc(S(=O)(=O)N(Cc2ccccc2)C(C)C)cc1,-2,67*,0.5,0.3,52*,2
CCOC(=O)C1=C(C)NC(=O)NC1c1ccc(OC(=O)c2ccco2)cc1 (stereo unspecified),0,.,.,.,.,0
O=c1cc(C(Cl)(Cl)Cl)oc2c1ccc1ccccc12,4,65*,0.4,0.4,56*,-2
CC(C)N(Cc1nc(-c2ccccc2)no1)C(=O)COc1ccccc1,18,64*,0.1,0.4,89*,-19
CCC(=O)Nc1cccc(NC(=O)CN2CCN(c3ccccc3OC)CC2)c1,16,15,0.7,0.9,26,-14
CN(C)c1ccc(C2C=C(c3ccc(Cl)cc3OC(F)F)Nc3ncnn32)cc1 (stereo unspecified),.,94*,0,0.1,99*,.
CCOc1cc(/C=C2/SC(=O)N(CC(=O)N3CCc4ccccc4C3)C2=O)ccc1OCC(=O)O,-2,3,1,1,1,7
CCOc1ccc2nc(NCCNC(=O)CC)c(C#N)cc2c1,-2,-15,1,1.2,4,4
CCOC(=O)C(C(=O)NCc1cccc(OC)c1)c1ncc(C(F)(F)F)cc1Cl (stereo unspecified),-6,10,0.8,0.9,19,6
CC/C(=N\OC(=O)c1ccc(OC(C)C)cc1)c1ccc(C)cc1,-13,62*,0.3,0.4,73*,15
CCCc1cc(=O)n2c([nH]c3ccccc32)c1C#N,8,56*,1,0.4,-2,-6
C=CCn1c(SCn2nnc3ccccc3c2=O)nnc1C1CCCCC1,-6,10,0,0.9,98*,5
Cc1ccnc(NC(=O)CSc2cc(=O)n(C)c3ccccc23)c1,.,-209,2.3*,3.1*,-127,.
COC(=O)C(C)N1C(=O)S/C(=C/c2cc(C)n(C(C)C)c2C)C1=O (stereo unspecified),-22,37,0.6,0.6,38,23
CCOC(=O)c1cccnc1SCC(=O)N(C)c1ccccc1,.,41,0.6,0.6,39,.
O=S(=O)(Nc1ccc(-c2nc3ccccc3o2)cc1)c1ccccc1,-1,97*,0.2,0,80*,1
Cc1cc(C)c(OCCCCn2cnc3ccccc3c2=O)c(C)c1,-1,28,0.9,0.7,9,3
SMILES,sEH act,CYP2C9 inhib,CYP2C19 act,CYP2C9 act,CYP2C19 inh,sEH inh
CCCOc1ccc(/C(O)=C2\C(=O)C(=O)N(CCCN(C)C)C23C(=O)N(C)c2ccccc23)cc1 (stereo unspecified),.,-20,1,1.2,-4,.
COc1ccc(-c2cc(=O)n(-c3nc4ccccc4[nH]3)[nH]2)cc1,-16,28,1.2,0.7,-22,19
N#CCCn1c(SCC(=O)c2c[nH]c3ccccc23)nc2ccccc21,1,44,0.3,0.6,70*,-2
Cc1ccccc1CS(=O)(=O)Cc1ccc(C(=O)NCc2cccnc2)o1,8,42,0.2,0.6,78*,-9
CCOc1ccc2sc(NS(=O)(=O)c3ccc(OC)c(OC)c3)nc2c1,-4,92*,0.7,0.1,28,2
Cc1nc(NCCc2ccccc2)c2oc3ccccc3c2n1,-39,48,0.7,0.5,31,39
COc1cccc(-n2c(SC3CCOC3=O)nc3ccccc3c2=O)c1 (stereo unspecified),-5,.,.,.,.,4
N#C/C(=C1\C(=O)Nc2c(Cl)cc(Cl)cc21)c1nnc2n1CCCCC2,9,4,1.1,1,-5,-9
Cc1ccc(NC(=O)NC(=O)CSc2nnnn2C)c(C)c1,.,-14,0.8,1.1,16,.
Cc1ccc(-n2nc(C)c(C3C(C#N)=C(N)OC4=C3C(=O)CCC4)c2Cl)cc1 (stereo unspecified),.,53*,0.1,0.5,91*,.
Cc1ccc(N(C(=O)C(F)(F)F)C(C(=O)NC2CCCCC2)c2cccs2)cc1 (stereo unspecified),0,55*,0.7,0.4,31,3
CCOC(=O)Cn1c(S(=O)(=O)Cc2ccccc2Cl)nc(-c2ccccc2)c1-c1ccccc1,-6,42,0.8,0.6,19,7
O=C(CCn1cccc1)N1CCc2ccccc21,.,-5,0.5,1,52*,.
Cc1ccccc1-n1c(C)nc2ccccc21,-4,54*,0.2,0.5,82*,3
COc1ccc(C(=O)N(Cc2ccco2)Cc2cccs2)c(O)c1,10,95*,0.1,0,88*,-13
CCOC(=O)c1c(C)sc2c1N(C(=O)CN(CC)CC)c1ccccc1S2,-15,.,.,.,.,14
c1ccc2c(c1)CCN(Cc1nnnn1Cc1ccc3c(c1)OCO3)C2,-1,.,.,.,.,4
O=C(c1ccccc1)c1ccc(N2CCNCC2)cc1,2,44,0.2,0.6,77*,0
CCOC(=O)CN1C(=O)C2Cc3ccccc3CN2C1=S (stereo unspecified),9,23,0.3,0.8,70*,-11
Cc1ccc2nc3c(cc(C#N)c(=N)n3CCCN3CCOCC3)c(=O)n2c1,8,.,.,.,.,-6
CCn1c2ccccc2c2nnc(SCC(=O)Nc3ccc4c(c3)OCO4)nc21,-4,18,1,0.8,-1,2
O=C(c1ccccc1)N1CCN(C(=O)c2ccc(OC(F)(F)F)cc2)CC1,-13,13,1,0.9,3,15
Cc1occc1C(=O)NNC(=O)C(c1ccccc1)c1ccccc1,6,41,0.8,0.6,20,-5
CC1=CC(C)(C(Cl)Cl)C(C)=CC1=O (stereo unspecified),-5,.,.,.,.,5
CC(C)C(NC(=O)CN1C(=O)c2ccccc2S1(=O)=O)C(C)C,-8,-4,0.6,1,36,9
